From PubChem BioAssay AID504832 (National Center for Advancing Translational Sciences (NCATS), 2011)
The whole screen tested about 310,000 compounds, of which about 18,000 (5.8%) were called active. About 22% were inconclusive and are not listed. Many of the other results were omitted from the sample, so actives are more common in it than they were. Unmarked numbers belong to inactive results. Calls follow the shape of the dose curve; as a rule, active = well fitted inhibition curve with a large enough effect; inconclusive = small, poorly fitted or top-dose-only effect, or another doubt; inactive = no such curve, though single readings can be large or run the other way.

assay: Primary qHTS for delayed death inhibitors of the malarial parasite plastid, 48 hour incubation; settings: P. falciparum luciferase growth in erythrocytes; series mostly up to 28.7 µM; activity change, negative = inhibition: at the top concentration
In short: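 Cell-based growth assay: transgenic P. falciparum expressing firefly luciferase, cultured in red cells within RPMI 1640 containing 0.5% w/v Albumax, 24 mM bicarbonate and gentamycin. A drop in luciferase activity indicates inhibition.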
% is scaled to controls: 0 for no effect and ±100 for the full control effect; potency is read from the fitted curve at half-maximal effect.

Compound	activity change, negative = inhibition [%]	Potency
COc1ccc2nc(NC3=NCN(CC4CCCO4)CN3)nc(C)c2c1 (centres undefined)	–	11.7 µM (active)
CC(C)CC(=O)c1c[nH]c(C(=O)NCc2ccccc2)c1	-10.2	–
CCOC(=O)N1CCN(C(=O)C(C)NC(=O)c2ccco2)CC1 (centres undefined)	0.0593	–
COC(=O)c1cc(CNC(=O)CC(C)c2ccccc2)ccc1OC (centres undefined)	6.94	–
Cc1nonc1NC(=O)c1oc2ccccc2c1C	–	9.28 µM (active)
CCCCc1nc2ccccc2c(NC(=O)CN2CCN(C)CC2)c1CCC	-17.8	–
CC1CCCCC1NC(=O)COC(=O)Cc1ccc(Cl)cc1 (centres undefined)	12.1	–
COc1ccc(-c2csc(NC(=O)COC(=O)Cc3ccc(Cl)cc3Cl)n2)cc1	184	–
Cc1cc(N2C(=O)C3CCCN3C2c2ccc(Cl)c(Cl)c2)no1 (centres undefined)	2.43	–
CCN1CCN(C(=O)C2CCCN(S(=O)(=O)c3ccc(OC)c(OC)c3)C2)CC1 (centres undefined)	4.01	–
CCCc1cc(=O)oc2c(C)c(O)c(CN3CCCCC3)cc12	–	1.65 µM (active)
CCOC(=O)c1sc(NC(=O)c2sc(C)nc2C)nc1C	19.2	–
CCOc1cc(C(C(=O)NCC2CCCO2)N(C(=O)Cn2nnc3ccccc32)c2cccc(OC)c2)ccc1O (centres undefined)	-23.6	–
COc1ccc(/C=C/C(=O)OCC(=O)NCc2cccs2)cc1OC	9.68	–
CSc1ncnc2sc(C)c(C)c12	-21.6	–
Cc1cc(C)cc(OCC(=O)Nc2ccc(N3CCOCC3)cc2N2CCOCC2)c1	–	11.7 µM (active)
Cc1ccc(CNS(=O)(=O)CCNC(=O)c2ccccc2)cc1	1.42	–
C[n+]1cc(-c2ccccc2)oc1-c1ccccc1	79.7	–
COc1ccccc1/C=N/N1CCN(Cc2ccccc2Cl)CC1	-0.519	–
COc1ccc(N2CCN(S(=O)(=O)c3ccc4c(c3)NC(=O)C(C)C(=O)N4)CC2)cc1 (centres undefined)	6.59	–
O=C(CCS(=O)(=O)c1ccccc1)NC1CCCC1	122	–
Cc1c2cn[nH]c(=O)c2c(C)n1Cc1ccc(F)cc1	–	11.7 µM (active)
O=C(C1CC(=O)N(c2ccc(F)cc2)C1)N1CCN(c2ccccc2)CC1 (centres undefined)	38.4	–
O=C(Nc1ccc(-c2csc(Nc3cccc(C(F)(F)F)c3)n2)cc1)c1cccc(C(F)(F)F)c1	–	9.28 µM (active)
O=C(Nc1ccc(F)cc1)C1CCCN(S(=O)(=O)c2ccc(-n3cnnn3)cc2)C1 (centres undefined)	1.34	–

Compound	activity change, negative = inhibition [%]	Potency
CCCc1nnc(NC(=O)CCC(=O)N2CCN(S(=O)(=O)c3ccc(OC)cc3)CC2)s1	-11.4	–
CCOc1ncccc1C(=O)OCC(=O)N1c2ccccc2CC1C (centres undefined)	7.69	–
CN(C)CCSc1nc(N)c2c3c(sc2n1)COC(C)(C)C3	-25.5	–
O=C(COC(=O)c1ccc2ncsc2c1)Nc1ccc(Cl)cc1	47.1	–
CCc1ccc(S(=O)(=O)N/N=C\c2ccc([N+](=O)[O-])o2)cc1	25.8	–
O=C(c1c(F)cccc1Cl)N1CCN(c2ccccn2)CC1	8.9	–
CS(=O)(=O)c1ccc(Cl)c(NC(=O)COC(=O)c2ncc(Cl)c(Cl)c2Cl)c1	-4.26	–
Cc1cc(C)nc(N/N=C/c2c(CO)cnc(C)c2O)n1	–	10.4 µM (active)
O=C(c1cc(-c2ccco2)nc2ccccc12)N(Cc1nnc(-c2ccc(Cl)cc2)o1)C1CC1	–	4.15 µM (active)
Cc1ccc(S(=O)(=O)NCC(=O)N(CC(=O)NCC2CCCO2)c2cccc(F)c2)cc1 (centres undefined)	1.59	–
COc1ccc(-c2cnc(SCCNC(=O)c3ccc4c(c3)OCO4)[nH]2)cc1	-5.01	–
COc1ccccc1NC(=O)C1=C(C)Nc2nnnn2C1c1cccc(Br)c1 (centres undefined)	2.75	–
O=[N+]([O-])c1ccc(N=Cc2c(O)ccc3ccccc23)cc1	15.8	–
CC(=O)Nc1ccc(/C=C/C(=O)c2ccccc2)cc1	48.1	–
Cn1cnc2c1c(=O)n(Cc1ccccc1C#N)c(=O)n2C	-8.15	–
CC(=O)Cn1cnc2c(cnn2-c2ccccc2)c1=O	39.5	–
CCc1noc(C)c1C(=O)NNC(=O)c1ccc(F)cc1	-2.99	–
CNS(=O)(=O)c1ccc(NC(=O)C2CC(=O)N(c3ccc(Cl)cc3)C2)cc1 (centres undefined)	-7.43	–
Cc1cc(-c2nnc(SCC(=O)Nc3ccc(F)cc3)n2N)n[nH]1	-18.5	–
COc1ccc(N(C(=O)c2cccnc2)S(=O)(=O)c2ccc(OC)c(OC)c2)cc1	8.24	–
Cc1c(-c2nn(C)c(=O)c3ccccc23)oc2ccc(F)cc2c1=O	–	2.62 µM (active)
COc1ccc2c(c1)c(C(=O)N/N=C/c1cccs1)c(C)n2C	-6.08	–
COc1ccc(C(=O)C2CCCN(Cc3ccc4nonc4c3)C2)c(C)c1 (centres undefined)	-14.3	–
COc1ccc(-c2cn(-c3ccc(C)cc3)c(=O)n2CC(=O)Nc2ccc(OC)c(OC)c2)cc1	–	14.7 µM (active)
